Screening results as filed in PubChem.
Hits are enriched below; roughly 32% of the tested compounds scored in any of these assays.
PostGolgi ctrl = growth inhibition of yeast control strain, primary screen, counter-screen for post-Golgi transport modulator project | inhibition, % at 10 µM | 98,000 tested, 5% active | efflux-deficient yeast background strain, growth absorbance A615, 16 h
CYP2C19 act = human CYP2C19 activators, primary screen, biochemical, luminescence | Cytochrome P450 2C19 (Homo sapiens), P33261 | activation factor at 5 µM | recombinant CYP2C19, luciferin-H EGE luminescence; stronger effect = higher value; 0 = fully inhibited enzyme, 1 = untreated enzyme | 96,000 tested, under 10 active | AID 1025, 2008;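 active means activation factor of at least 2 at 5 µM in the primary screen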;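 further: 0 = wells with 2.5 mM tranylcypromine and 1 = vehicle-only wells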
Target sequence (P33261 whole entry, looked up): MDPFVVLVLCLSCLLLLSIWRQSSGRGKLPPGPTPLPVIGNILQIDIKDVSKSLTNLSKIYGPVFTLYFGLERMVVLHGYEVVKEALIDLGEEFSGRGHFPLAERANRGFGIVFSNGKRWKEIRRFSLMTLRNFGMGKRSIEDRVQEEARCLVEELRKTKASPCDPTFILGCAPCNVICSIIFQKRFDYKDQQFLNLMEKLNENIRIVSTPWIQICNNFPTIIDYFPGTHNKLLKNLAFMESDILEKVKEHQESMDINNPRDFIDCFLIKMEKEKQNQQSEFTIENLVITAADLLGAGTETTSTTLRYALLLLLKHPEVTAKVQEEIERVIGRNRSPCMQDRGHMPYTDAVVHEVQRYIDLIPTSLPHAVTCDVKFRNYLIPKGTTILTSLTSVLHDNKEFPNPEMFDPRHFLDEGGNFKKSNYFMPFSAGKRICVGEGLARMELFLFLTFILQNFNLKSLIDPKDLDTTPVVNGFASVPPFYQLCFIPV
CYP2C9 activ = human CYP2C9 activators, primary screen, biochemical, luminescence | 96,000 tested, 1.4% active | activation factor at 5 µM | recombinant CYP2C9, luciferin-H conversion; stronger effect = higher value; factor 1 = untreated enzyme, 0 = blocked;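 active means activation factor of 2 or more for CYP2C9 at a 5 µM dose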;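 further: 0 = sulfaphenazole-blocked wells and 1 = vehicle-only wells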
PostGolgi yeast = phenotypic screen on post-Golgi transport, primary screen. post-Golgi transport phenotypic cell assay. inhibition, % at 10 µM. 98,000 tested, 0.9% active;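 further: yeast cells grown in 1536-well plates; yeast grown about 18 h at 30C before absorbance read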
CYP2C19 inhib = blockers of cytochrome P450 2C19 activity – biochemical, luminescence, ADME assay, primary screen; 96,000 tested, 21% active; inhibition, % at 5 µM; P33261; CYP2C19 Supersomes, luciferin-H EGE luminescence, 30 min;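 active means CYP2C19 inhibition above a set limit at 5 µM in the primary screen, cut at about 50% in these data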;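 further: plate controls were negative control wells for no effect and 2.5 mM tranylcypromine positive control for full effect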
CYP2C9 inh = blockers of cytochrome P450 2C9 activity – biochemical, luminescence, ADME assay, primary screen; AID 777, 2007; inhibition, % at 5 µM; CYP2C9 Supersomes, luciferin-H conversion; 96,000 tested, 20% active; P11712;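 active means blocking of liver enzyme CYP2C9 beyond about 50% at 5 µM, limit read from the data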
Starred values were filed as active, the others as inactive; · = no result given. Unless noted, no stated cut-off is given here; in the data, active means inhibition above about 30%; inactive means the rest.

SMILES	PostGolgi ctrl	CYP2C19 act	CYP2C9 activ	PostGolgi yeast	CYP2C19 inhib	CYP2C9 inh
N#C/C(=C/c1ccc(Sc2nc3ccccc3[nH]2)o1)c1ccccc1F	28	0.1	0.1	41*	95*	90*
Cc1ccc(S(=O)(=O)N(CC(=O)O)Cc2ccccc2F)cc1	2	1	0.5	-7	-2	51*
CN(C)c1ccc(-c2nnn(CC(=O)N3c4ccccc4CCc4ccccc43)n2)cc1	7	0.3	0.2	2	71*	77*
COC(=O)/C(=C\C(=O)c1ccccc1)Nc1cccc(C(F)(F)F)c1	-2	0.9	0.5	0	13	46
CCOc1cc(-c2noc(CCC(=O)Nc3cccnc3)n2)ccc1OC	33*	0.9	1	-2	12	4
COc1ccc(S(=O)(=O)N2CCC(C(=O)NCc3ccccn3)CC2)cc1Cl	5	0.7	2.2*	6	32	-120
O=C(CSc1ccccn1)Nc1cccc(NC(=O)CSc2ccccn2)n1	4	0.9	0.4	-3	13	55*
CC(=NCc1cccnc1)C1=C(O)c2ccccc2C1=O	-3	0.6	0.7	18	38	26
CC(C)CCSc1nc2c(c(=O)[nH]c(=O)n2C)n1CCc1ccccc1	13	·	·	-5	·	·
CCS(=O)(=O)n1nc(-c2ccccc2)cc1N	-2	0.3	0.9	13	67*	7
Cc1cccc(-n2nnnc2SCC(=O)c2cc(C)n(Cc3ccco3)c2C)c1	6	0.5	2.6*	6	46	-158
COc1ccc2nc(NC(=O)c3cccc(S(=O)(=O)N4CCOCC4)c3)sc2c1	20	0.7	0.7	-4	30	34
Cc1ccc(C(C(=O)NCCc2ccccc2)N(C(=O)c2csnn2)C2CC2)o1 (centres undefined)	1	0.6	0.8	-9	40	23
Cc1cc(C)c(S(=O)(=O)c2ccccc2)c(N(C)C)n1	18	0.4	0.6	2	64*	42
c1ccc(N(c2ccccc2)c2nc(-n3ccnc3)nc(-n3ccnc3)n2)cc1	104*	0.8	1	100*	18	3
COC(=O)c1sc2nc(-c3ccccc3)nc(N3CCN(C)CC3)c2c1C	7	0.9	0.9	4	15	8
COc1cc(C2C(C#N)=C(N)N(Nc3ccccc3)C3=C2C(=O)CC(C)(C)C3)ccc1OCc1cccc(F)c1 (centres undefined)	-6	0.3	0	-1	68*	96*
COC(=O)c1ccc(CSc2nc3c(c(=O)n2-c2ccc(C)cc2)SCC3)o1	25	0.4	0.1	-3	65*	93*
CC(C)CNC(=O)NC1C(NC(=O)NCC(C)C)N(C)C(=O)N1C (centres undefined)	-6	1.2	1.2	-2	-16	-16
Nc1nc2ccc(S(=O)(=O)c3ccc4nc(N)sc4c3)cc2s1	15	0.5	0.7	-1	49	29
O=C(CSc1nc(-c2ccccc2)c(-c2ccccc2)[nH]1)NCCN1C(=O)CSC1=O	17	0.4	0.7	4	63*	34
CCOC(=O)c1c(NC(=O)c2ccc(N3C(=O)C4C5C=CC(C5)C4C3=O)cc2)sc2c1CCCC2 (centres undefined)	12	0.9	0.3	-2	14	66*
Cc1nn(C)c(C)c1S(=O)(=O)N1CCC(C(=O)NCC2COc3ccccc3O2)CC1 (centres undefined)	9	0.9	1.6	-4	12	-58
CCCN(C(=O)c1ccccc1N)c1c(C)n(C)n(-c2ccccc2)c1=O	-1	1	0.8	-1	4	16
O=C(Nc1ccccc1)Nc1ccccc1C(=O)NCc1ccccc1	14	0.8	0.5	-6	18	50*
COc1ccc(-c2cc(C(F)(F)F)nc(SCCC(=O)NCc3ccccc3)n2)cc1	5	0.7	1.1	9	31	-8
O=C(NC1CCN(C(=S)NCc2ccco2)CC1)C12CC3CC(CC(C3)C1)C2	7	0.3	0.7	5	67*	30
COc1ccc(-n2cnnc2SCC(=O)N2CCN(S(=O)(=O)c3ccccc3)CC2)cc1	8	0.6	0.6	-5	44	42
CC(C)=C1C2CCC1C1C(=O)N(NC(=O)COc3ccc(Cl)c(C)c3)C(=O)C21 (centres undefined)	12	0.5	1	1	49	0
CC(C)(C)CC(=O)NC(=S)N1CCCCCC1	9	0.9	1	1	14	0
